Test results from the supplement of paper PMC7380943.

Columns and labels:
[1] = system: CLZ3 (HCA2 human fibroblast dual HR-NHEJ reporter); assay: NHEJ repair efficiency (GFP+ cells) relative to control (log10 fold); higher = more non-homologous end joining; settings: 5 µM; doxycycline 0.5 ug/mL
[2] = system: CLZ3 (HCA2 human fibroblast dual HR-NHEJ reporter); assay: HR repair efficiency (tdTomato+ cells) relative to control (log10 fold); higher = more homologous recombination; settings: 5 µM; doxycycline 0.5 ug/mL
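Wherever HR repair efficiency (tdTomato+ cells) relative to control is given: compound given one day before doxycycline, which switches on I-SceI endonuclease expression to create double-strand breaks within the integrated reporter.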
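Wherever NHEJ repair efficiency (GFP+ cells) relative to control is given: compound given one day ahead of doxycycline, which switches on I-SceI endonuclease to cut the chromosomally integrated reporter and create DSBs.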

## O=c1cc(-c2ccc(O)cc2)oc2cc(O[C@@H]3O[C@H](CO)[C@@H](O)[C@H](O)[C@H]3O[C@@H]3OC[C@](O)(CO)[C@H]3O)cc(O)c12 [Apiin]
[1]
  NHEJ repair efficiency (log10): 0.142
[2]
  HR repair efficiency (log10): 0.321

## C=C[C@@H]1[C@@H](O[C@@H]2O[C@H](CO)[C@@H](O)[C@H](O)[C@H]2O)OC=C(C(=O)OC)[C@@H]1CCOC(=O)c1cc(O)c(O)c(O)c1 [Cornuside I]
[1]
  NHEJ repair efficiency (log10): -0.0558
[2]
  HR repair efficiency (log10): 0.0608

## CCCCCCCCC[C@H](O)CC(=O)CCc1ccc(O)c(OC)c1 [10-Gingerol]
[1]
  NHEJ repair efficiency (log10): 0.0104
[2]
  HR repair efficiency (log10): 0.0717

## CC1(C)CC[C@]2(C(=O)O)CCC3=C([C@@H](CCl)C[C@@H]4[C@@]5(C)C[C@H](O)[C@H](O)[C@@](C)(C(=O)O)[C@@H]5CC[C@@]34C)[C@@H]2C1 [Senegenin]
[1]
  NHEJ repair efficiency (log10): -0.0514
[2]
  HR repair efficiency (log10): -0.031
